Our source for the inhibition values is PubChem BioAssay AID2006 (Sanford-Burnham Center for Chemical Genomics, 2009).

The target in this experiment is SUMO-conjugating enzyme UBC9 (Homo sapiens) (UniProt P63279). In words: blockers of SAE1/SAE2–UBC9 SUMO transfer – biochemical, HTRF, uHTS, primary screen (AID 2006). The following applies: HTRF SUMOylation assay, SAE1/SAE2 + UBC9, in vitro, at 35 µM, stronger effect = higher value. (In general: Time-resolved FRET reads energy transfer from a long-lived donor to a nearby acceptor.)

Among all 290,000 compounds or so, about 1,000 (0.34%) were called active. The sample holds actives, similar compounds and a random draw of the others, so the mix is not that of the screen. Rule as the data show it: active = inhibition above about 50% (passing the limit was not always enough); inconclusive = no clear call, values can overlap the other calls.

Sequence of SUMO-conjugating enzyme UBC9 (Homo sapiens) (P63279 whole entry, looked up): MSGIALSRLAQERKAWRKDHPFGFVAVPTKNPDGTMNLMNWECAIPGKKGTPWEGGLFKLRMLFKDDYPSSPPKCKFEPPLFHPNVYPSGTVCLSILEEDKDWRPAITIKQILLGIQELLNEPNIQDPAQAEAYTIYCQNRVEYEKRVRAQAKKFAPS

What is called inhibition is the relative decrease from the control value, in per cent. As to `CCCCCC(=O)Nc1ccc(-c2cn3cccnc3n2)cc1`, the inhibition is 50.5% (active). Further, the inhibition (average of repeat tests) is 60.8%.

In the case of `CC(C)c1nnc(NC(=O)CCC(=O)N2CCN(c3cccc(Cl)c3)CC2)s1`, the inhibition is 1.4% (inactive).

In the case of `O=C(Cc1c(Cl)cccc1Cl)NC1CC1`, the inhibition was 11% (inactive).

In the case of `C=CCN(CC=C)S(=O)(=O)c1ccc(C(=O)Nc2nc3c(s2)CCc2ccccc2-3)cc1`, the inhibition was -14.9% (inactive).

With `CCOc1ncccc1C(=O)NCCc1ccc(OC)cc1`, the inhibition is -5.7% (inactive).

`CCOCc1nnc(NC(=O)CCC2CCCCC2)s1`: the inhibition is 10.6% (inactive).

Take `CCOc1ccc(C2/C(=C(/O)c3ccc4c(c3)CC(C)O4)C(=O)C(=O)N2CCCn2ccnc2)cc1` (stereo not given): the inhibition was -13.9% (inactive).

On to `O=C(O)c1ccccc1NC(=O)c1ccccc1-c1ccccc1C(=O)O`, for which the inhibition was 9% (inactive).

On to `Cc1ccc(C2Nc3cccc4cccc(c34)N2)cc1`, for which the inhibition was 8.5% (inactive).

For the compound `O=C1CN(C(=O)c2cc(F)cc(F)c2)c2ccccc2N1`, the inhibition is 6.7% (inactive).

For the compound `COc1cc(NC(=O)c2cncc(-c3ccc(C#N)cc3)c2)cc(C(=O)Nc2cccc(C(F)(F)F)c2)c1`, the inhibition was 71.3% (active). For the same compound, the inhibition (average of repeat tests) was 53.1%.

As for `COc1ccc2oc(=O)c(C(=O)NCc3ccccn3)cc2c1`, the inhibition was 31.2% (inactive).

In the case of `COC(=O)C1=C(C)NC(=O)CC1c1ccccc1OC` (stereo not given), the inhibition was 10.4% (inactive).

In the case of `Clc1ccccc1CSc1nnc(-c2ccco2)c(-c2ccco2)n1`, the inhibition is 35.9% (inactive).

On to `CN(C(=O)COC(=O)c1nc(Cl)ccc1Cl)C1CCS(=O)(=O)C1` (stereo not given), for which the inhibition is -3.6% (inactive).

With `COc1cc(C(=O)Nn2c(CC(C)C)nc3ccccc3c2=O)cc(OC)c1OC`, the inhibition was 7.6% (inactive).

As to `Cc1cccc(N(CC(=O)N=Nc2c(O)[nH]c3ccccc23)S(C)(=O)=O)c1C`, the inhibition was -5.8% (inactive).

Consider `COc1ccc(NC(=O)CC(NC(C)c2ccccc2)C(=O)O)cc1` (stereo not given), for which the inhibition was 6.5% (inactive).

On to `Cc1ccc(-c2nn(-c3ccccc3)cc2/C=C2\SC(=S)N(CCCCCC(=O)O)C2=O)o1`, for which the inhibition was 55.1% (active). For the same compound, the inhibition (average of repeat tests) amounted to 59.6%.

Consider `N#Cc1ccc(Oc2ccc(C(F)(F)F)cc2NC(=O)c2ccc(F)cc2)cc1`, for which the inhibition is -26.5% (inactive).

As for `O=S(=O)(c1ccc(Br)c2ccccc12)N1CCOCC1`, the inhibition was 2.6% (inactive).

For `CCC(C)(C)NC(=O)C(c1ccc(OC)cc1)N(C(=O)CCC(=O)Nc1cc(C)on1)c1ccc(OC)cc1OC` (stereo not given), the inhibition is 6% (inactive).

With `Cc1c(C)c(C)c(S(=O)(=O)N2CCC3(CC2)OCCO3)c(C)c1C`, the inhibition is 0.4% (inactive).

With `CC(C)[C@H](NC(=O)N1c2ccccc2NC(=O)[C@@H]1C(C)C)C(=O)N[C@H](C(=O)O)c1ccccc1`, the inhibition was 12.1% (inactive).

Take `CCc1nnc(NC(=O)/C=C/c2ccc(C)o2)s1`: the inhibition is 7.9% (inactive).

Take `Oc1c(Cl)cc(Cl)c(Cl)c1Cc1c(O)c(Cl)cc(Cl)c1Cl`: the inhibition is 71.9% (active).

For `O=C(NCc1ccccn1)c1ccc2nc(-c3ccco3)c(-c3ccco3)nc2c1`, the inhibition is 74.1% (active).

In the case of `COc1cccc(C(=O)c2cc3ccc(O)cc3oc2=O)c1`, the inhibition was 16.5% (inactive).

In the case of `COc1ccc(CCNC(=O)CCCCCNC(=O)N2CCn3c2nc2ccccc23)cc1OC`, the inhibition is 15.4% (inactive).

Consider `CCCCN(C)CCCNC(=O)c1cc(-c2cccs2)nc2ccccc12`, for which the inhibition was 20.3% (inactive).

On to `O=C(Nc1ccccc1Cl)/C(Cl)=C(\Cl)S(=O)c1ccccc1` (stereo not given), for which the inhibition is 57% (active).

As for `c1coc(-c2nc3nc4ccccc4n3nc2-c2ccco2)c1`, the inhibition is 90.5% (active).

Regarding `C/C(=N/Nc1nc(-c2ccccc2)c(CC(=O)O)s1)c1ccccc1`, the inhibition was 7% (inactive).

As for `Cc1cc(C)nc(N/N=C/c2c(CO)cnc(C)c2O)n1`, the inhibition is -3.1% (inactive).

`N#CC1(NC(=O)COC(=O)CCN=C2NS(=O)(=O)c3ccccc32)CCCCC1`: the inhibition is 2.6% (inactive).

For `CC(=O)NCC(=O)N1CCC(n2nccc2NC(=O)CCCc2ccccc2)CC1`, the inhibition is -2.9% (inactive).

As to `C=CCc1ccccc1OCC(O)CN1CCN(CCO)CC1` (stereo not given), the inhibition is 0.7% (inactive).

Regarding `CC(=O)N1c2ccc(S(=O)(=O)N3CCC(C(=O)NC4CCCC(C)C4C)CC3)cc2CC1C` (stereo not given), the inhibition was -4.4% (inactive).

Regarding `Oc1ccccc1C1=NN(c2ccccc2)C(c2ccccc2)C1` (stereo not given), the inhibition was 11% (inactive).

Regarding `CCc1nc2cccnc2n1-c1ccc(C(=O)O)cc1`, the inhibition was 10.1% (inactive).

For the compound `CC(=O)Oc1ccc2c(C)c(CC(C)O)c(=O)oc2c1` (stereo not given), the inhibition was 52.6% (active). For the same compound, the inhibition (average of repeat tests) amounted to 46.3%.

Turning to `CCOC(=O)C1CCN(S(=O)(=O)c2ccc3c(c2)N(C)C(=O)CC(=O)N3C)CC1`, the inhibition is 10.1% (inactive).

`FC(F)(F)Oc1ccc(-c2cn3cccnc3n2)cc1`: the inhibition is 24.2% (inactive).

Take `CCc1nn(CCCC(=O)NCc2ccc(C)cc2)c(=O)c2cc3occc3n12`: the inhibition is -4.3% (inactive).

On to `CN1CCC(=O)N([C@H](CO)Cc2ccccc2)CC1`, for which the inhibition is 13% (inactive).

On to `O=C(CN1CCN(S(=O)(=O)c2ccc(F)cc2)CC1)NC1CC1`, for which the inhibition is 8.8% (inactive).

Turning to `COc1ccccc1NC(=O)C1CCCN1S(=O)(=O)c1ccc(Cl)cc1` (stereo not given), the inhibition was -4.9% (inactive).

Consider `O=C(CC1NCCc2ccccc21)Nc1cccc(Cl)c1` (stereo not given), for which the inhibition was -5.3% (inactive).

In the case of `COC(=O)c1ccc(CNC(=O)c2ccc3oc(C(C)C)nc3c2)cc1`, the inhibition was 9.1% (inactive).

`O=[N+]([O-])c1cc(Cl)cc(/C=N/NC(=S)Nc2cc(S(=O)(=O)N3CCOCC3)ccc2Cl)c1O`: the inhibition was 99.5% (active).

As to `Cc1nn(Cc2ccccc2)c(C)c1NS(=O)(=O)c1ccccc1`, the inhibition is 3.7% (inactive).

Regarding `CCOc1ccc(N(CC(=O)NCCc2ccc(F)cc2)S(=O)(=O)c2ccccc2)cc1`, the inhibition was -1.5% (inactive).

Take `Cc1c(C)c2c(OCC(=O)N[C@@H](C(=O)O)c3ccccc3)cc3c(c2oc1=O)CCC(C)(C)O3`: the inhibition was 44% (inactive).

Take `Nc1ccc2nc3c(=O)[nH]c(=S)[nH]c3nc2c1`: the inhibition is 93.4% (active).

Take `O=C(Nc1ccccc1Cl)Nn1cnnc1`: the inhibition is 10.4% (inactive).

`COc1ccc(CNC(=O)c2ccc(Br)s2)cc1OC`: the inhibition was 0.1% (inactive).

As for `CCOC(=O)c1c(C)[nH]c2c1-c1ccccc1C(=O)C2=O`, the inhibition is 86.9% (active).

`Cc1[nH]c2c(C(=O)N3CCCC(CCC(=O)NCc4ccccc4F)C3)cccc2c1C` (stereo not given): the inhibition is -0.7% (inactive).

For `CCC(CC)C(=O)Nc1ccc(S(=O)(=O)Nc2nccs2)cc1`, the inhibition is 14.7% (inactive).

Turning to `O=C(Nc1ccc(S(=O)(=O)Nc2nccs2)cc1)c1cc(=O)[nH]c2ccccc12`, the inhibition was 30.5% (inactive).

`COc1ccc(-n2nc(C(=O)NCC(=O)N3CCC(C(N)=O)CC3)c3ccccc3c2=O)cc1OC`: the inhibition was -4.6% (inactive).

`CCN(CC)CCn1c(N)c(S(=O)(=O)c2ccccc2)c2nc3ccccc3nc21`: the inhibition was 11.7% (inactive).

Take `COCCNC(=O)c1ccc2nc(Cc3ccc(OC)c(OC)c3)oc2c1`: the inhibition was 4.2% (inactive).

For `Cc1ccc2nc(-c3ccncc3)cc(C(=O)Nc3ccc4c(c3)OCCO4)c2c1`, the inhibition was 23.4% (inactive).

In the case of `COCCOC(=O)C1=C(C)Nc2nc(C)nn2C1c1ccccc1` (stereo not given), the inhibition is -5% (inactive).

For the compound `Cc1ccc(-c2nc(SCC(=O)Nc3ccccc3OC(F)F)c3c(C)c(C(=O)O)sc3n2)cc1`, the inhibition is 77.1% (active).

Take `O=C(NCCCn1ccnc1)C1CCCN(S(=O)(=O)c2cc(Cl)ccc2Cl)C1` (stereo not given): the inhibition is -5.4% (inactive).

As for `CC(NC(=O)Nc1cccc([N+](=O)[O-])c1)c1ccc2c(c1)OCO2` (stereo not given), the inhibition was 3% (inactive).

On to `CCc1nn(CCCC(=O)NC(C)c2ccccc2)c(=O)c2cc3occc3n12` (stereo not given), for which the inhibition is 10.2% (inactive).

`Cc1c(-c2cccc(Cl)c2)nc2ccccc2c1C(=O)OCC(=O)N(C)C1CCS(=O)(=O)C1` (stereo not given): the inhibition was 0.4% (inactive).

Consider `Cc1cccc(OCC(O)Cn2c(N3CCCCC3)nc3c2c(=O)[nH]c(=O)n3C)c1` (stereo not given), for which the inhibition was 20.6% (inactive).

Consider `CC(C)NS(=O)(=O)c1ccc(OCC(=O)NC2CCCCCC2)cc1`, for which the inhibition is 2.1% (inactive).

In the case of `Oc1ccc(CNc2ccccc2O)cc1`, the inhibition was 2.9% (inactive).

`Cc1c(Cl)cccc1NC(=O)CCC(=O)N/N=C/c1ccco1`: the inhibition is -5.3% (inactive).

On to `COc1ccc(CN2C3CCCC2CC(NC(=O)c2cccc(F)c2)C3)cc1` (stereo not given), for which the inhibition is 8.9% (inactive).

In the case of `O=C(O)CCCn1cc(NC(=O)COc2cccc(Cl)c2)cn1`, the inhibition is 11.5% (inactive).

With `CC(C)(C)OC(=O)c1c(N)n(CCCN2CCCC2=O)c2nc3ccccc3nc12`, the inhibition was 62.9% (active). The inhibition (average of repeat tests) worked out at 40.3%.

Regarding `CC(C)(C)NC(=O)CN(Cc1cccs1)C(=O)CNS(=O)(=O)c1ccccc1`, the inhibition is 5.5% (inactive).

For the compound `O=C(/C=C/c1ccc(Cl)cc1)NCCCn1ccnc1`, the inhibition was 12.9% (inactive).

On to `COc1ccc(C2NC(=O)N(C)C(C)=C2[N+](=O)[O-])cc1` (stereo not given), for which the inhibition was -5.6% (inactive).

As for `Cc1ccc(C)c(SCc2nc3sc(C(=O)O)c(C)c3c(=O)[nH]2)c1`, the inhibition is 9.1% (inactive).

Regarding `CC(=O)N/C(=N/c1nc(C)cc(C)n1)Nc1ccc(F)cc1F`, the inhibition was 10.8% (inactive).

As to `Cc1ccc(NC(=O)CN2CCc3ccccc3C2)cc1C`, the inhibition is -5.2% (inactive).

For `O=c1oc2cc(O)ccc2cc1-c1ccc(F)cc1`, the inhibition is 50.3% (active). The inhibition (average of repeat tests) worked out at 56%.

On to `CCn1cc(CN2CCN(CC(C)(C)C)C(CCO)C2)c2ccccc21` (stereo not given), for which the inhibition is 5.7% (inactive).

Take `COc1ccc(C(=O)Nc2ncc3c(n2)-c2ccccc2CC3)cc1`: the inhibition is 6% (inactive).

Turning to `Cc1ccc2nc(-c3ccncc3)cc(C(=O)Nc3ccc(OC(F)F)cc3)c2c1`, the inhibition is 61.9% (active).

For the compound `Cc1cc(C(F)F)nn1CC(=O)NC1CCCCCC1`, the inhibition was 2.2% (inactive).

Turning to `COc1ccc(NC(=O)CNC(=O)Cn2ccc3ccccc3c2=O)c(OC)c1`, the inhibition was 7.3% (inactive).

For the compound `CCc1ccc(C(=O)NC(=S)Nc2ccccc2N2CCOCC2)cc1`, the inhibition is -0.7% (inactive).

For `O=C(CCc1ccccc1)Nc1ccnn1C1CCN(Cc2ccc(OCCO)cc2)CC1`, the inhibition was 6.4% (inactive).

Take `CC(C)(C)c1ccc(NC(=O)NCc2ccco2)cc1`: the inhibition is -11.5% (inactive).

Turning to `CN(C)S(=O)(=O)c1cccc(-c2nn(-c3ccccc3)cc2/C=C2\SC(=S)N(CC(=O)O)C2=O)c1`, the inhibition was 37.3% (inactive).

`O=C(NCc1ccccc1Cl)C1CCCN1S(=O)(=O)c1ccc(F)cc1` (stereo not given): the inhibition was 9.8% (inactive).
